Reference: the supplement of paper PMC13380429

System: Vero E6 infected with SARS-CoV-2
Assay: inhibition of SARS-CoV-2 cytopathic effect; higher = more antiviral protection, active = above 15
Details: 48 h

Measured: inhibition of SARS-CoV-2 cytopathic effect

C=CCN1CCc2nc(N)sc2CC1 [talipexole]
inactive: 1 nM -0.94% | 8.33 nM 1.41% | 100 nM 0.94% | 833.33 nM -0.07% | 10000 nM -2.07%

c1ccc2c(c1)CN1CCCC1=N2 [desoxypeganine]
inactive: 1 nM -4.75% | 8.33 nM -3.18% | 100 nM -1.21% | 833.33 nM -2.32% | 10000 nM -1.54%

CC[N+](C)(CC)CCC[n+]1c(-c2ccccc2)c2cc(N)ccc2c2ccc(N)cc21 [propidium-iodide]
inactive: 1 nM -1.36% | 8.33 nM -0.29% | 100 nM 3.2% | 833.33 nM 2.34% | 10000 nM 2.62%

C#Cc1cnc2nc(O)n(C(CC)CC)c2n1 [tirasemtiv]
inactive: 1 nM 1.57% | 8.33 nM -0.65% | 100 nM 1.78% | 833.33 nM 2.57% | 10000 nM -1.21%

CC1=NN(c2ccccc2)C(=O)C1 [edaravone]
inactive: 1 nM 1.36% | 8.33 nM 0.66% | 100 nM -0.76% | 833.33 nM 0.1% | 10000 nM 3.57%

O=C(O)c1cc(=O)c2ccccc2o1 [chromocarb]
inactive: 1 nM -1.09% | 8.33 nM -0.13% | 100 nM -0.55% | 833.33 nM 3.21% | 10000 nM -0.51%

CCN(CC)C(=O)[C@@]1(c2ccccc2)C[C@H]1CN [milnacipran]
inactive: 1 nM -4.3% | 8.33 nM -3.38% | 100 nM -4.94% | 833.33 nM -0.26% | 10000 nM 1.05%

CCN(CC)C(C)C(=O)c1ccccc1 (stereo not given) [amfepramone]
inactive: 1 nM -1.18% | 8.33 nM 1.39% | 100 nM -1.99% | 833.33 nM 1.34% | 10000 nM -0.09%
